Measured values published in PubChem BioAssay AID995 (National Center for Advancing Translational Sciences (NCATS), 2007).
About 710 (0.99%) of roughly 72,000 compounds were called active. Not shown: some 7% with an inconclusive outcome. The sample holds actives, similar compounds and a random draw of the others, so the mix is not that of the screen. Calls follow the shape of the dose curve; as a rule, active = well fitted inhibition curve with a large enough effect; inconclusive = small, poorly fitted or top-dose-only effect; inactive = no such curve, though single readings can be large or run the other way.

assay: qHTS Assay for Inhibitors of the ERK Signaling Pathway using a Homogeneous Screening Assay; conditions: HEK293-V1b, vasopressin-stimulated pERK AlphaScreen; series mostly up to 57.5 µM; also: nearly all actives have a fitted effect of over 55% in size
Summary of the method: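 HEK293 cells stably expressing V1b receptor, preincubated 30 min at 37 °C with compound, then stimulated 5 min with 25 nM vasopressin. Phospho-ERK by AlphaScreen SureFire after 5 h RT; normalized to DMSO and vasopressin; AC50 by Hill fit.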
% is scaled to controls: 0 for no effect and ±100 for the full control effect; potency is read from the fitted curve at half-maximal effect.

activity, negative = inhibition, inactive:
O=C(O)c1ccc(C(=O)c2ccccc2C(=O)O)cc1C(=O)O 14.2% [at 11.5 µM]
C=CCOC(=O)C(C(C)=O)C(NC(=O)OC)c1ccccc1 (centres undefined) 29.5% [at 11.5 µM]
O=C(O)c1nn(-c2ccc(Cl)cc2)c2c1C(=O)c1ccccc1C2=O -10.9% [at 11.5 µM]
Nc1nc(N)c2[nH]c(CNc3ccc(C(=O)O)cc3)nc2n1 -2.04% [at 11.5 µM]

Potency, inactive:
CC(C)=CCC/C(C)=C/CC/C(C)=C/CC/C(C)=C/CO
COC(=O)[C@@H]1C[C@@]2(O)[C@@H](O)[C@@H](O)[C@@H](O)C[C@H]2N1Cc1ccc(C)s1
COC(=O)[C@@H]1C[C@@]2(O)[C@H](O)[C@H](O)[C@H](O)C[C@H]2N1CC1CCCCC1
Cc1ccnc(N2CCC(C(=O)NC3CCCCCC3)CC2)n1
COC(=O)[C@@H]1C[C@@]2(O)[C@H](O)[C@H](O)[C@H](O)C[C@H]2N1Cc1ccc(C)s1
CC(=O)OCC(=O)[C@@]1(O)CCC2C3CCC4=CC(=O)CC[C@]4(C)C3C(=O)C[C@]21C (some centres undefined)
CCC[C@@H]1C[C@@]1(CCC)C(NC(=O)c1ccc(-c2ccccc2)cc1)c1cccc(Cl)c1 (some centres undefined)
Oc1ccc2c(c1)OCC1c3cc4c(cc3OC21)OCO4 (centres undefined)
CC(C)[C@H]1CC[C@@H](C)C[C@H]1O
O=C(c1cc(C(F)(F)F)cc(C(F)(F)F)c1)N1CCC[C@@]2(CCN(c3ccccn3)C2)C1
CC(C)NC[C@H](O)c1ccc2ccccc2c1
O=C(c1ccco1)N1CCC2(CC1)CN(c1ncccn1)C2
CC1(C)OC2CO[C@]3(COS(N)(=O)=O)OC(C)(C)OC3C2O1 (some centres undefined)
O=C(c1ccco1)N1CCN(c2cccc(Cl)c2)CC1
CC(=O)OC1CCC2(O)CC1(C)CCC1C2CC1(C)C (centres undefined)
CC(=O)OCC(=O)C1CCC2C3CCC4=CC(=O)CC[C@@]4(C)C3CC[C@]12C (some centres undefined)
Cc1ccc(S(=O)(=O)Nc2ccc3ncccc3c2)cc1
C/C=C(/C)C(=O)OC1Cc2c(ccc3ccc(=O)oc23)OC1(C)C (centres undefined)
CCC(C)C(N)C1=NC(C(=O)NC(CC(C)C)C(=O)NC(CCC(=O)O)C(=O)NC(C(=O)NCCCCC2NC(=O)C(CC(N)=O)NC(=O)C(CC(=O)O)NC(=O)C(Cc3cnc[nH]3)NC(=O)C(Cc3ccccc3)NC(=O)C(C(C)CC)NC(=O)C(CCCN)NC2=O)C(C)CC)CS1 (centres undefined)
Cc1c(S(=O)(=O)O)oc2c1C(=O)C(=O)c1c-2ccc2c1CCCC2(C)C
CCCCNc1nc(C)nc2c1nc(-c1ccccc1)n2CCCCN(CC)CC
Cc1c(C)c2c(c(C)c1O)CC[C@@](C)(CN1CCN(c3cc(N4CCCC4)nc(N4CCCC4)n3)CC1)O2
O=C(Oc1cc(OC(=O)c2ccccc2)c2c(c1)OC(c1ccc(OC(=O)c3ccccc3)c(OC(=O)c3ccccc3)c1)[C@@H](OC(=O)c1ccccc1)C2)c1ccccc1 (some centres undefined)
COc1ccc(C[C@H](N)C(=O)N[C@@H]2[C@H](O)[C@H](n3cnc4c(N(C)C)ncnc43)O[C@@H]2CO)cc1
Cc1ccc(OCC(=O)Nc2ccc(-c3nnc(-c4ccco4)o3)cc2)cc1
Cc1oc2nc(SCC(=O)NCc3cccnc3)nc(N)c2c1C
COC(=O)C1=C(C)NC(=O)NC1/C=C/c1ccccc1 (centres undefined)
COC(=O)[C@H]1C[C@@H]1[C@H](NC(=O)Oc1ccc(F)cc1)c1ccccc1
CC(C)=CC1C(C(=O)O)C1(C)C (centres undefined)
CN(C(=O)CN(CCO)CC(=O)N(C)C(C)(C)Cc1ccccc1)C(C)(C)Cc1ccccc1
Cc1nc2ccccc2c(=O)n1CCCn1ccnc1
COc1ccccc1NC(=O)C1=C(C)NC2=C(C(=O)CCC2)C1c1ccc(C)o1 (centres undefined)
CC(C)C1=CC2=CC[C@@H]3[C@](C)(CO)CCC[C@]3(C)C2CC1 (some centres undefined)
COc1ccccc1OCCNCC(O)COc1cccc2[nH]c3ccccc3c12 (centres undefined)
O=C(O)COc1nsnc1N1CCOCC1

Potency, active:
N#CC1=C(N)Oc2cc(O)ccc2C1C1CCCCC1 (centres undefined) 25.1 µM
O=C(CSc1nnc(-c2cccs2)n1Cc1ccco1)c1ccc2c(c1)OCO2 31.6 µM
Fc1ccc2[nH]c3c(N4CCSCC4)ncnc3c2c1 12.6 µM
COc1ccccc1-c1nnc(SCC(=O)Nc2ccccc2)o1 25.1 µM
COc1cccc(-c2nc(Nc3ccncc3)c3ccccc3n2)c1 15.8 µM
